Most compounds without a hit are left out; they make up all but 5.4% or so of the library.
PP1 inh – PP1-alpha (human) inhibition in PP5 counter-screen | AID 2235 | hit rate 0.9% among 320,000 | purified PP1alpha, OMFP fluorescence | P62136 | inhibition, % at 6.7 µM;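 active = inhibition above the mean inhibition of all tested compounds plus 3 SD, computed separately for each screening campaign, cut at about 15% in these data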
Target sequence (P62136 whole entry, looked up): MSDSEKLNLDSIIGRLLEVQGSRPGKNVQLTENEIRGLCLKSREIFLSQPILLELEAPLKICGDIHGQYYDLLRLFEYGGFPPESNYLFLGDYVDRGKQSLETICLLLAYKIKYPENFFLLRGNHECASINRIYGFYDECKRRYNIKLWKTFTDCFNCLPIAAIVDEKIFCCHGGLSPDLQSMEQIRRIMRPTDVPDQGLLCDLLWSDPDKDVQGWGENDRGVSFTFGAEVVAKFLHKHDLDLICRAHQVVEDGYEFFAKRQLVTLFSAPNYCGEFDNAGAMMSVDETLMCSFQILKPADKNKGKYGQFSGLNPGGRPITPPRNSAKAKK
CSC inhib – cancer stem cell inhibition | cancer stem cell-like cells viability, luminescence | inhibition, % at 7.5 µM | hit rate 1.1% among 300,000; in the data active = inhibition above about 75%; inconclusive = no clear call, values can overlap the other calls; tested in HMLE shEcad cells
ALR inh – blocks human ALR sulfhydryl oxidase activity; purified ALR, DTT oxidation, H2O2 HRP-luminol luminescence; inhibition, % (test concentration not listed); hit rate 3.8% among 290,000;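 active = mean replicate inhibition above about 79%, with every replicate also reaching it, limit read from the data; inconclusive = only one of the two criteria met; inactive = mean below limit and not every replicate reaching it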
Target sequence (P55789 whole entry, looked up): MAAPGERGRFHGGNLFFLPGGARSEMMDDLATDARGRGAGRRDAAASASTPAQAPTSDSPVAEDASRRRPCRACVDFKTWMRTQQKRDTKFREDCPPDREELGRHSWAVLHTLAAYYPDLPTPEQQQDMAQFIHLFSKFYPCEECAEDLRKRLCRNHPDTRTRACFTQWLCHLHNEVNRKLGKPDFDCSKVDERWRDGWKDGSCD
PP5 inh – PP5 (human) phosphatase inhibition. purified PP5c, OMFP substrate fluorescence. inhibition, % at 6.7 µM. hit rate 0.18% among 320,000. AID 1987;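 active = inhibition above the campaign's mean inhibition across all tested compounds plus 3 SD, cut at about 9.5% in these data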;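 note: 0% = DMSO only and 100% = 100 µM cantharidin control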
Calb FLC – affects C. albicans growth with fluconazole; growth inhibition, % (test concentration not listed); AID 1979; C. albicans CaCi-2 (fluconazole-resistant clinical isolate) + fluconazole, Alamar Blue growth, 48 h; hit rate 0.57% among 300,000;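 active = growth inhibition above about 58% in most replicates, limit read from the data, passing the limit was not always enough; inconclusive = exactly half the replicates above a set limit; inactive = most replicates below a set limit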;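 note: all wells also contain fluconazole at 8 µg/ml as a sub-toxic cotreatment; 0% = median of DMSO wells and 100% = median of geldanamycin control wells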
* = called active by the depositor; ? = inconclusive; . = not tested or not shown.

SMILES	PP1 inh	CSC inhib	ALR inh	PP5 inh	Calb FLC
Cc1nc(SCc2nc3ccc(C(F)(F)F)cc3[nH]2)c2oc3ccccc3c2n1	.	104*	-3	.	.
COc1ccc(N2CCN(S(=O)(=O)c3cccc4cccnc34)CC2)cc1	-3	1	78*	5	5
Oc1ccc(-c2nnc(-c3ccc(O)cc3)nn2)cc1	-3	44	-8	-1	-12
C/C(=N\Nc1ccc(F)cc1F)c1ccc(N2CCOCC2)cc1	-3	1	40	3	104*
O=[N+]([O-])c1cc(Br)c(O)c(C=Nc2ccc(N3CCOCC3)cc2)c1	2	8	12	4	8
CC1SC(=NC(=O)c2ccncc2)NC1=O (centres undefined)	-4	-10	90*	-3	0
O=C(NNC1=C(C(=O)C(F)(F)F)CCC1)c1cccc(Cl)c1	1	113*	25	4	101*
CCN(CC)c1ccc(NC(=S)NC(=O)c2cccs2)cc1	1	-9	98*	1	58
Cc1cc(C(=O)NC2CCCc3c2cnn3-c2ccc(C)c(C)c2)no1 (centres undefined)	-1	6	89*	0	-17
Cc1nc2ccc(C(=O)Nc3ccc(N(C)C)cc3)cc2s1	-3	17	99*	-1	1
CCn1c(N2CCN(S(=O)(=O)c3ccc(F)cc3)CC2)nc2ccccc21	8	80*	-33	1	1
COc1ccc(/C=C/c2ccc3cccc(O)c3n2)c(OC)c1OC	12	73	.	5	59
Cc1ccc(S(=O)(=O)N(CC(=O)Nc2ccccc2)C(=O)N2CCN(C)CC2)cc1	-6	-10	-3	-1	-9
CCOC(=O)C1CCCCN1Cc1cn(C)nc1-c1ccccc1F (centres undefined)	0	-4	1	3	0
CSC1=NC2(C[C@H]2c2ccccc2)C(=O)N1C (some centres undefined)	1	-2	-2	2	2
CCOc1ccc(NC(=O)CSc2nnc(-c3ccccc3)n2N)cc1	-2	-22	-3	2	-2
O=C(COC(=O)C1CC(=O)N(Cc2ccco2)C1)c1ccc(OC(=O)c2ccco2)cc1 (centres undefined)	9	.	54	1	1
CCN(CCCNC(=O)CN1C(=O)COc2ccccc21)c1ccccc1	-2	-6	99*	-1	.
Cc1cc(C)cc(OCCNC(=O)C2CCN(S(=O)(=O)c3ccccc3)CC2)c1	3	-10	0	0	0
CN1CCN(c2nc(N3CCN(c4ccccc4)CC3)ncc2F)CC1	-1	-10	99*	0	-2
Cc1ccccc1Nc1c(-c2ccc(N3CCOCC3)cc2)nc2cnccn12	-1	.	.	4	-8
Cc1ccc(C(=O)NC(=S)NNS(=O)(=O)c2ccccc2)cc1	1	-4	98*	2	7
CCCc1cc(C(=O)Nc2sc3c(c2C#N)CCC3)no1	-2	45	21	1	84*
COc1ccc(N=c2scc(-c3ccc(OC)cc3)n2CCO)cc1	2	13	86*	6	-10
Cc1cc(C)nc(SCC(=O)Nc2ccc(N3CCOCC3)cc2)n1	-4	2	98*	3	11
SMILES	PP1 inh	CSC inhib	ALR inh	PP5 inh	Calb FLC
COC(=O)CCC(=O)Nc1ccc(Cl)c(Cl)c1	-4	1	-8	3	-5
CC(C)Nc1c([N+](=O)[O-])c(=O)oc2ccccc12	-6	-7	5	-2	-2
COCc1c(C(=O)N/N=C(\C)c2ccc(Cl)s2)nnn1-c1nonc1N	-1	.	.	2	24
COc1ccccc1N(C)S(=O)(=O)c1ccc(C(=O)Nc2ncc(C)s2)cc1	1	1	0	3	.
N#C/C(=C/c1ccc(N2CCCCC2)o1)C(=O)Nc1ccc(Cl)cc1	1	.	-1	3	0
Cc1ccnc(SCC(=O)N2CCN(c3cccc(Cl)c3)CC2)n1	-2	15	19	0	21
CC1CCc2c(sc(NC(=O)c3ccc(-c4ccccc4[N+](=O)[O-])o3)c2C#N)C1 (centres undefined)	-2	48	-19	0	2
CN(C)CCC#CC1(O)c2ccccc2-c2ccccc21	-1	-9	-19	2	-1
C/C=C/C(=O)Nc1nnc(-c2ccccc2C)s1	14	-16	98*	5	-14
Cn1cccc1Cc1nnc(SCC(=O)Nc2ccc(F)cc2)n1-c1ccc(F)cc1	-5	-2	4	4	-13
CCCCN(C(=O)c1ccc2c(c1)NC(=O)CS2)c1ccccc1	-1	3	-20	4	.
COc1ccccc1OCCC(=O)N1CCN(c2ccccc2OC)CC1	-2	-11	82*	0	-2
O=C(CSCc1ccccc1)Nc1ccc(S(=O)(=O)Nc2ncccn2)cc1	-1	-5	98*	0	-4
COc1ccc(C2=NN(c3nc(-c4ccc(CNC(C)=O)cc4)cs3)C(c3ccco3)C2)cc1 (centres undefined)	2	-4	99*	1	11
Cn1nc(-c2ccc(Cl)cc2)c2cc(C(=O)NC3CC3)sc21	-1	6	84*	2	2
Cn1cncc1C#Cc1c(C=O)[nH]c2ccccc12	-1	42	51	0	.
COc1ccc(C2SCC(=O)N2c2ccc(C)cc2)cc1 (centres undefined)	.	-11	32	.	1
CC1(C)Cc2c(sc(NC(=O)COc3cccc4ccccc34)c2C#N)C(C)(C)N1	15*	14	-11	-2	-6
COCCn1c(SCC(=O)Nc2cccc(NC(C)=O)c2)nc2c([nH]c3ccccc32)c1=O	-2	17	98*	1	.
N#Cc1c(-c2cccs2)cc(-c2ccccn2)nc1N	16*	-9	-13	4	-9
CCCCNC(=O)c1onc(CSc2ccc(C)c(C)c2)c1C(=O)O	-1	3	98*	-1	1
COc1ccccc1CNc1cc(C)ccn1	1	13	.	-2	-4
CS(=O)(=O)c1ccc(C(=O)OC2CCOC2=O)cc1[N+](=O)[O-] (centres undefined)	-4	-5	94*	-1	5
CCCCn1c(Nc2ccccc2)nc2ccccc21	2	-10	7	-1	2
Cc1csc(CCc2nc(C)cs2)n1	-5	-15	-8	1	-10
CCCNC(=O)C(Cc1cccc(Cl)c1)NC(=O)c1ccc(C#N)cc1 (centres undefined)	-3	-7	2	-2	.
O=C(CCC(=O)Nc1ccc(F)cc1)N/N=C/c1ccc(F)cc1	4	13	-4	1	7
CN(C)c1ccc(/C=C/c2ccc3ccccc3n2)cc1	-4	84*	44	1	-2
COC(=O)c1c(-c2ccc(C(C)(C)C)cc2)csc1NC(=O)C1C2CCC(O2)C1C(=O)O (centres undefined)	-1	-15	36	7	-7
CCN(CC)CCC(c1ccc(N(C)C)cc1)c1c(OC)cc(OC)c2ccc(=O)oc12 (centres undefined)	-1	9	99*	4	-11
